Assay outcomes deposited in PubChem BioAssay by The Scripps Research Institute Molecular Screening Center.
LYPLA2 counter = blocks human lysophospholipase 2, a PME1 counter-screen. O95372. recombinant LYPLA2, FP-Rh probe fluorescence polarization. inhibition, % at 5.9 µM. 0.38% of 320,000 active. AID 2177;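 active = inhibition above the screen-wide mean plus 3 SD, limit set per campaign, cut at about 26% in these data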
PME-1 primary = blocks human protein phosphatase methylesterase 1; Q9Y570; recombinant PME-1, FP-Rh probe fluorescence polarization; 0.53% of 320,000 active; AID 2130; inhibition, % at 5.9 µM;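 active = inhibition above the campaign mean of all compounds plus 3 SD, cut at about 26% in these data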;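 also: competitive labeling of PME-1 active site by serine hydrolase directed probe; inhibitors block probe labeling so polarization falls and inhibition rises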
LYPLA1 counter = counter-screen for PME1 inhibitors: inhibitors of human LYPLA1; O75608; recombinant LYPLA1, FP-Rh probe fluorescence polarization; inhibition, % at 5.9 µM; 0.16% of 320,000 active; AID 2174;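 active = inhibition above the mean of all tested compounds plus 3 SD, set per campaign, cut at about 14% in these data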;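 also: inhibitors block serine hydrolase probe labeling of LYPLA1 so polarization falls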
Target sequence (O75608 whole entry, looked up): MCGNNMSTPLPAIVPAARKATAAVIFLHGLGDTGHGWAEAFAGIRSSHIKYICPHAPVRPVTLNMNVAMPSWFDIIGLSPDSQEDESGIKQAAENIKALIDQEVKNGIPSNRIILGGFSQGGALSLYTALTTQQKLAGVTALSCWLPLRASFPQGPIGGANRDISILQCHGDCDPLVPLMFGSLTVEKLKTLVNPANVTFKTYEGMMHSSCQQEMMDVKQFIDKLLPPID
Fam108B inh = counter-screen for RBBP9 inhibitors: inhibitors of mouse Fam108B; recombinant Fam108B, FP-Rh probe fluorescence polarization; 0.33% of 300,000 active; inhibition, % at 9.51 µM;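 active = inhibition above the screen mean inhibition plus 3 SD, computed separately per campaign, cut at about 18% in these data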;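 also: inhibitors lower polarization as less probe binds the enzyme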
GSTO1 counter = GSTO1 inhibition, counter-screen for RBBP9 inhibitors; P78417; recombinant GSTO1, activity-based probe fluorescence polarization; inhibition, % at 5.96 µM; 1.1% of 300,000 active;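 active = inhibition above the campaign mean inhibition plus 3 SD, cut at about 35% in these data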
Target sequence (P78417 whole entry, looked up): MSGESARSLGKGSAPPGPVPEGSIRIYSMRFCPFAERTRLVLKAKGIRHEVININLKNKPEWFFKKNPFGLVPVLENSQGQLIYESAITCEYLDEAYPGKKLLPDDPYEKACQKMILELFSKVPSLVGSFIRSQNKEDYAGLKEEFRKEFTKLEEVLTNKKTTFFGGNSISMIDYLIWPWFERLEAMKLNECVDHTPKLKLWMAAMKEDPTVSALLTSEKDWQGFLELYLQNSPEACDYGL
PAD4 inh = blocks human protein arginine deiminase 4; Q9UM07; recombinant PAD4, RCA probe fluorescence polarization; inhibition, % at 6.36 µM; 0.41% of 330,000 active;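 active = percent inhibition above a cutoff equal to the mean of all tested compounds plus 3 SD, cut at about 15% in these data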
PAD4 confirm = PAD4 (human) inhibition, confirmed. shares compounds with PAD4 inh. recombinant PAD4, RCA probe fluorescence polarization. inhibition, % at 6.36 µM. 28% of 1,200 active;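 active = mean inhibition across replicates above the hit cutoff set by the earlier primary screen, cut at about 15% in these data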;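 also: inhibitors block active-site labeling by the probe so polarization falls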
Each line names hits and unclear results; the compound was inactive in the other large screens (follow-up assays come after a bar, where shown). The list is not random: actives were taken first. Their share in the collection is about 1.8%.

COc1ccc(N2C(=O)CSC23C(=O)N(CC(=O)NC2CCCC2)c2ccccc23)cc1 (stereo not drawn)	PAD4 inh 16 | PAD4 confirm inactive
Cc1ccc(NC(=O)CCCSc2ccccc2)cc1S(=O)(=O)N1CCOCC1	none
Cc1[nH]c2ccccc2c1/C=N/NS(=O)(=O)c1ccccc1	none
Cc1cc(Cl)ccc1NC(=S)NCc1ccccc1Cl	none
Cc1nn(-c2ccccc2)c2c1C(c1ccc(F)cc1F)C(C#N)=C(N)O2 (stereo not drawn)	none
CC(C)(C)c1csc(NC(=O)c2ccc(Br)o2)n1	none
Cc1ccc(N(C)C(=O)CCS(=O)(=O)c2ccc3c(c2)oc(=O)n3C)cc1	none
CN(CC(=O)Nc1ccccc1Br)C(=O)CN1CCN(c2ccccc2Cl)CC1	none (no result: Fam108B inh, GSTO1 counter)
Cc1oc2c(C)c(O)ccc2c(=O)c1-c1ccc2ccccc2n1	PAD4 inh 84 | PAD4 confirm inactive
CCC(CN(C)C)Oc1cc(NCc2ccccc2)c2ncn(C(C)C)c2c1 (stereo not drawn)	PAD4 inh 38 (no result: LYPLA2 counter, PME-1 primary, LYPLA1 counter, Fam108B inh, GSTO1 counter) | PAD4 confirm inactive
O=C(NCCCNC(=O)c1ccccc1F)c1ccco1	PAD4 inh 37 | PAD4 confirm inactive
O=C(CN1CCCCC1)Nc1ccc(C(F)(F)F)cc1Cl	PAD4 inh 18 | PAD4 confirm inactive
COC(=O)[C@H](CC(C)C)N1Cc2cc(OC)cc(OC)c2-c2ccccc2S1(=O)=O	none (no result: LYPLA2 counter, PME-1 primary, LYPLA1 counter, Fam108B inh, GSTO1 counter)
CC(=O)OCc1cc(-c2nc3ccccc3[nH]c2=O)nn1-c1ccc(Cl)cc1	none
COC(=O)c1ccc(NC(=O)CSC2=NCCN2)cc1	PAD4 inh 18 | PAD4 confirm 30
CCN(c1ccccc1)S(=O)(=O)c1ccc(Cl)c(NC(=O)CSc2ncn[nH]2)c1	none
O=S(=O)(CCSc1nc2ccccc2o1)c1nc2ccccc2s1	PAD4 inh 17 | PAD4 confirm 16
O=C(NCCCN1CCOCC1)c1cc2c([nH]c3ccccc32)c(-c2cccc(Br)c2)n1	PAD4 inh 46 | PAD4 confirm 31
COC(=O)c1cc(NC(=O)CSC2=NCCS2)cc(C(=O)OC)c1	PAD4 inh 18 | PAD4 confirm 15
Cc1csc2c(N3CCN(C(=S)Nc4ccc(F)cc4F)CC3)ncnc12	none
c1ccc(C2=NNC(=NC3CC3)SC2)cc1	PAD4 inh 22 | PAD4 confirm inactive
O=c1oc2ccccc2n1CSC1=NCCS1	PAD4 inh 17 | PAD4 confirm inactive
Cc1sc2ncnc(Sc3nnnn3-c3ccccc3)c2c1C	PAD4 inh 28 | PAD4 confirm 17
CN(C)S(=O)(=O)c1ccc(Cl)c(NC(=O)COC(=O)c2ccc(O)cc2)c1	none
CCOc1ccc(CN(C)C(=O)CCN2C(=O)c3ccccc3C2=O)cc1OC	none
COc1ccc(C(=O)Nc2ccc(S(=O)(=O)Nc3cc(C)nc(C)n3)cc2)c(OC)c1	PAD4 inh 31 | PAD4 confirm 21
O=C1C=C(c2ccc(F)nc2)C[C@@H](c2ccc3c(c2)OCO3)C1	none (no result: Fam108B inh, GSTO1 counter)
COc1ccc(C(=O)NNC(=S)NC(=O)c2cc(-c3ccccc3)nc3ccccc23)cc1	PAD4 inh 15 | PAD4 confirm inactive
Cc1cc(C)c(C)c(S(=O)(=O)N2CCC(C(=O)N3CCCC3)CC2)c1C	PAD4 inh 58 (no result: Fam108B inh, GSTO1 counter) | PAD4 confirm inactive
COc1cccc(/C=N/NC(=O)CNC(=O)c2cccnc2)c1O	none
Cc1ccccc1-c1noc(CNC(=O)c2ccco2)n1	none
CCC1C(=O)N=C(SCC(=O)Nc2ccc(C(=O)OC)cc2)NC1=O (stereo not drawn)	PAD4 inh 16 | PAD4 confirm 21
CC(CCc1ccccc1)NC(=O)CN1CCOc2ccccc21 (stereo not drawn)	none
O=C1C(Br)=Cc2cccc3cccc1c23	PAD4 inh 91 | PAD4 confirm 62
CN(CC(=O)Nc1ccccc1Cl)C(=O)CN1C(=O)C2CC=CCC2C1=O (stereo not drawn)	none (no result: LYPLA2 counter, PME-1 primary, LYPLA1 counter, Fam108B inh, GSTO1 counter)
O=C(NCC1CCCCC1)c1ccccc1[N+](=O)[O-]	none
CC(=O)c1cccc(NC(=O)CSC(=O)c2ccccc2)c1	PAD4 inh 15 | PAD4 confirm 18
COc1ccc(-n2c(C)cc(/C=N/Nc3nnc(C)n3N)c2C)cc1	GSTO1 counter 46, PAD4 inh 36 | PAD4 confirm inactive
Cc1ccc(N2CCN(CCCN3C(=O)C4CCCN4C3=O)CC2)cc1 (stereo not drawn)	none
Cn1nnnc1SCC(=O)N1CCN(S(=O)(=O)c2ccc(Cl)cc2)CC1	PAD4 inh 17 | PAD4 confirm inactive
NC(=O)C1=C[C@@H](c2ccc(C(F)(F)F)cc2)C[C@@H](OCc2ccc(CO)cc2)O1	none
Cc1ccc(NC(=O)CCCN2C(=O)/C(=C/C=C/c3ccccc3)SC2=S)cc1	none
CC(=O)N1CCN(S(=O)(=O)c2cccc(C(=O)OCC(=O)N(CCC#N)c3ccc(F)cc3)c2)CC1	PAD4 inh 29 (no result: Fam108B inh, GSTO1 counter) | PAD4 confirm inactive
Cc1nnc(N/N=C/c2ccco2)n1N	GSTO1 counter 38, PAD4 inh 23 | PAD4 confirm inactive
COc1cc(SC#N)ccc1N=Cc1c(C)[nH]n(-c2ccc(C)cc2C)c1=O	PAD4 inh 22 | PAD4 confirm 36
COc1ccc(C2=Nn3c(nnc3-c3cccnc3)SC2)cc1OC	PAD4 inh 22 | PAD4 confirm inactive
NC(=O)N/N=C/c1cccc(OCc2ccc(F)cc2)c1	none
Clc1ccc(-n2nnnc2Sc2ncnc3sccc23)cc1	PAD4 inh 21 | PAD4 confirm 21
Cc1cc(C)nc(SCC(=O)NC2=NN=C(c3ccc(Br)cc3)CS2)n1	PAD4 inh 38 | PAD4 confirm 21
CCOc1ccc(N)c(SSc2cc(OCC)ccc2N)c1	PAD4 inh 26 | PAD4 confirm 31
CCn1c(=O)c(=O)n(CC)c2cc(S(=O)(=O)Nc3cc(C)ccc3C)ccc21	none
N#Cc1ccc(OCC(=O)OCC(=O)Nc2cc(C(F)(F)F)ccc2N2CCOCC2)cc1	none
CC(=O)COc1ccc2c(C)c(-c3ccccc3)c(=O)oc2c1	PAD4 inh 23 | PAD4 confirm inactive
Cc1c(C(=O)Nc2ccc(F)cc2)c2ccccn2c1CCc1ccncc1	none
OCCN(CCO)c1ccc2ccccc2c1	none
Cc1cc(C)c(NC(=O)CN2C(=O)NC3(CCc4ccccc43)C2=O)c(Cl)c1 (stereo not drawn)	none (no result: LYPLA2 counter, PME-1 primary, LYPLA1 counter, Fam108B inh, GSTO1 counter)
COc1ccc(CC(=O)N2CCN=C2SC)cc1	PAD4 inh 28 | PAD4 confirm inactive
c1ccc2sc(Sc3ncnc4sccc34)nc2c1	none
Cc1cc(O)c(C=Nc2ccc(N3CCOCC3)cc2)c(C)c1Cl	PAD4 inh 28 | PAD4 confirm inactive
CSc1ccc(/C=N/Nc2nc(C)cc(=O)[nH]2)cc1	none
Cc1c(C(=O)O)cccc1-c1ccc(/C=C2/NC(=O)N(c3ccccc3)C2=O)o1	none
